Each structure is given as a SMILES string. Hit rate of the full screen: of about 310,000 compounds, about 1,900 (0.61%) were called active.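 How the source made its calls: active means plate-corrected calcium response at least 3 library SD above typical, normal starting fluorescence, not activating the receptor alone; inactive means the rest.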 The sample as a whole holds a higher share of actives than the screen did.

The assay deals with Mas-related G-protein coupled receptor member X1 (Homo sapiens) (UniProt Q96LB2). Kind of assay: positive allosteric modulators of MrgX1, primary screen, HEK293 cells, Fluo-4 calcium flux (AID 588675).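 Further: compound read alongside a low EC10 to EC30 dose of BAM8-22 agonist.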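 On B-score: peak minus trough fluorescence over baseline measured at the second addition.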 The following applies: MrgX1-HEK293, Fluo-4 calcium flux, FDSS, at 10 µM; hits give high values.
Chain of Mas-related G-protein coupled receptor member X1 (Homo sapiens) (Q96LB2 whole entry, looked up): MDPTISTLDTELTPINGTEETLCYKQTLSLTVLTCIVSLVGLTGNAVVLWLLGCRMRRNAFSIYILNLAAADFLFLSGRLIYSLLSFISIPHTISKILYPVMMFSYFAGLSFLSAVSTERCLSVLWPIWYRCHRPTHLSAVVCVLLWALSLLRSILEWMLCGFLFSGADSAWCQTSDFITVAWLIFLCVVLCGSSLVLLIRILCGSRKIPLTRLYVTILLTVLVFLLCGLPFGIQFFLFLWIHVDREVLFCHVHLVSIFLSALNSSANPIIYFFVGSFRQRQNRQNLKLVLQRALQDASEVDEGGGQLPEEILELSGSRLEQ
Regarding `CC(=O)N1N=C(c2ccncc2)OC1(Cc1ccccc1)Cc1ccccc1`, the B-score was 7.85 (active). Next, `COc1ccc(F)c(-c2nc(CN3CCC(c4ccccc4)CC3)c(C)o2)c1`: “inactive”.

In the case of `CC(C)C(=O)NCC(c1cccs1)S(=O)(=O)c1ccc(F)cc1` (stereo not drawn), the B-score result was “inactive”. For `CCOc1cc(/C=C(\C#N)c2nc(-c3cccs3)c(NC(C)=O)s2)ccc1O` the value was “inactive”. Regarding `COc1ccc(N(CC(=O)N/N=C/c2cccc3c2OCCO3)S(=O)(=O)c2ccc(NC(C)=O)cc2)cc1`, the B-score result is “inactive”. For `CCOC(=O)N1CCN(C(=O)CSc2nc(C)nc3c2c(=O)n(C)c(=O)n3C)CC1`, the B-score result is “inactive”. Next, `COc1cccc(Cn2cnc3c([N+](=O)[O-])c(C)c(C)cc32)c1`: “inactive”; `O=[N+]([O-])c1ccc2oc(-c3cccc(O)c3)nc2c1`: “inactive”; `COc1ccc(C(=O)NNC(=S)NC(=O)c2ccccc2)cc1`: “inactive”.

Consider `CC1(C(=O)N/N=C/c2cc3c(cc2Br)OCO3)CC1(Br)Br` (stereo not drawn), for which the B-score is 8.54 (active). For `O=C(Nc1ccc(F)cc1)N1CCN(c2ccc(F)cc2)CC1` the value was “inactive”; for `CN(C(=O)CCNC(=O)Cn1ccc2ccccc2c1=O)c1ccc(Br)cc1`, “inactive”; for `COc1ccccc1OCCOc1ccc(/C=C2\C(=N)N3N=C(C)SC3=NC2=O)cc1`, “inactive”. Next, `Oc1c(Br)cc(/C=N/NC(=S)NCC2CCCO2)cc1Br` (stereo not drawn): 6.64 (active); `CC(N=Cc1nc(-c2ccccc2)oc1O)c1ccccc1` (stereo not drawn): “inactive”. `c1ccc(-c2ccc3c(c2)NC(C2Nc4cc(-c5ccccc5)ccc4O2)O3)cc1` (stereo not drawn): the B-score result was “inactive”.

On to `Cc1ccccc1-c1n[nH]c(=S)n1C`, for which the B-score result is “inactive”. Next, `COc1ccc(NC(=O)C2C3C=CC(C3)C2C(=O)NCc2ccccn2)c(OC)c1` (stereo not drawn): “inactive”.

As to `O=C(OCc1ccc([N+](=O)[O-])cc1)C1CC(=O)N(Cc2ccccc2Cl)C1` (stereo not drawn), the B-score entry was “inactive”.

`Cc1cc2c(cc1C)[n+](C)cn2CC(O)COCC1CC=CCC1` (stereo not drawn): the B-score result is “inactive”. Consider `CCOC(=O)C1CCN(S(=O)(=O)c2ccc3c(c2)N(C)C(=O)CC(=O)N3C)CC1`, for which the B-score entry was “inactive”. Turning to `COc1cc(C2/C(=C(\O)c3ccc4c(c3)CC(C)O4)C(=O)C(=O)N2Cc2ccco2)ccc1O` (stereo not drawn), the B-score result is “inactive”. Next, `CC(=O)N1c2ccc(S(=O)(=O)N(C)CC(=O)N(C)Cc3ccccc3)cc2CC1C` (stereo not drawn): “inactive”; `O=C(c1noc2c1CCCC2)N1CCc2ccccc2C1`: “inactive”. Turning to `O=C(COC(=O)c1ccc(NS(=O)(=O)c2cccs2)cc1O)Nc1ccc(F)cc1`, the B-score was 9.09 (active). Next, `COc1ccc(/C(C)=N/NC(=O)CCC(=O)Nc2ccc(Cl)cc2Cl)c(OC)c1`: “inactive”; `O=C(/C=C/c1ccc(OCc2c(F)cccc2Cl)cc1)N1CCOCC1`: “inactive”. With `Fc1cccc(Cl)c1COc1ccc(-c2nnco2)cc1`, the B-score is 13.2 (active). Take `Cc1c(C(=O)NCC2CCCO2)sc2nc(-c3ccccc3)cn12` (stereo not drawn): the B-score result was “inactive”. With `CC(=O)Nc1ccc(S(=O)(=O)N2CCN(C(=O)c3ccccc3F)CC2)cc1`, the B-score entry is “inactive”.

On to `Cc1ccc(N/C(N)=N/c2nc(C(F)(F)F)cc(C(F)(F)F)n2)cc1`, for which the B-score was 38.3 (active).

With `O=C(Oc1ccc(-c2nnco2)cc1)c1ccc(F)c(S(=O)(=O)N2CCOCC2)c1`, the B-score result is “inactive”.

For `S=C(NCC1CCCO1)N1CCN(c2ccc(Cl)c(Cl)c2)CC1` (stereo not drawn), the B-score entry is “inactive”. As for `CC(C)C(=O)Nc1ccc2oc(=O)ccc2c1`, the B-score entry is “inactive”. Turning to `Cn1c(/C(C#N)=C2/CCCCCN2)nc2ccccc21`, the B-score is 8.34 (active). Next, `COC(=O)c1c(NC(=O)CCN2CCOCC2)sc2c1CCCC2`: “inactive”. Consider `Cc1cc(C)c(S(=O)(=O)N2CCOCC2)cc1C`, for which the B-score entry was “inactive”. For `CC1CCN(S(=O)(=O)c2ccc3[nH]c(=O)ccc3c2)CC1` the value was “inactive”. Regarding `CC(=O)N1c2ccc(S(=O)(=O)N3CCCC(C(=O)NCc4ccc(Cl)cc4)C3)cc2CC1C` (stereo not drawn), the B-score entry was “inactive”. Next, `Cc1cc(NC(=O)COC(=O)COc2ccc(Cl)cc2C)c([N+](=O)[O-])cc1C`: “inactive”; `CCOC(=O)c1cn(Cc2cccc(C)c2)nn1`: “inactive”.

For the compound `CCCCOc1ccc(N(CC(=O)NC(C)C)C(=O)CCC(=O)Nc2ccccn2)cc1`, the B-score entry was “inactive”.

Turning to `COc1cc(C(=O)NCc2cc3cc(Cl)ccc3n2C)cc(OC)c1OC`, the B-score entry was “inactive”.

As for `COC(=O)c1ccc(/C=N/NC(=O)C(=O)N2CCCCCC2)cc1`, the B-score result was “inactive”. For `Cc1cccc(NC(=O)CCN2CC(C)CC(C)C2)c1` (stereo not drawn) the value was “inactive”; for `COc1cc(C(F)(F)F)nc2c(Br)c(C(C)(C)C)nn12`, 10.1 (active). For `O=C(Nc1ccccc1N1CCN(c2ccccc2)CC1)c1cccc(F)c1` the value was “inactive”; for `COc1ccc(C(=O)CN2C(=O)NC3(CCc4ccccc43)C2=O)c(OC)c1` (stereo not drawn), “inactive”; for `Cc1c(CCC(=O)O)c(=O)oc2cc3occ(-c4ccccc4)c3cc12`, 7.5 (active). For `O=C(Nc1ccccc1N1CCCC1)c1ccc2ccccc2c1` the value was “inactive”; for `COc1ccccc1C(CNC(=O)c1cccc(NS(=O)(=O)c2ccc(Br)cc2)c1)N(C)C` (stereo not drawn), “inactive”; for `O=C(NC(Cc1ccccc1)C(=O)O)/C(=C\c1ccccc1)NC(=O)c1ccco1` (stereo not drawn), “inactive”. Turning to `Cc1cc(/C=C2/C(=N)N3C(=NC2=O)SN=C3S(C)(=O)=O)c(C)n1-c1ccccc1`, the B-score is 11.8 (active). Next, `CCOC(=O)c1cccc(NC(=O)C2CCN(c3ncnc4c3nc3n4CCCCC3)CC2)c1`: “inactive”; `COc1ccc(-c2ccc(Nc3ccc(S(=O)(=O)N4CCCC4)cc3)nn2)cc1OC`: “inactive”; `CCOC(=O)Cn1c(O)c(N=NC(=O)CNC(=O)Cc2ccccc2)c2ccccc21`: “inactive”. Next, `CCCNc1c(N)c(=O)c1=O`: “inactive”; `COc1ccc(CCNC(=O)C(Sc2ccccn2)c2ccccc2)cc1OC` (stereo not drawn): 8.72 (active); `COc1ccc(-c2cn[nH]c2-c2ccc(OC)cc2)cc1`: “inactive”. Next, `Cc1ccccc1-n1c(C)cc(/C=C2\NC(=O)NC2=O)c1C`: “inactive”; `CC(=O)N1c2ccc(S(=O)(=O)N3CCCC(C(=O)Nc4cccc(Cl)c4)C3)cc2CC1C` (stereo not drawn): 16.4 (active); `CCC(C)CCN1CCN=C1N(C)C` (stereo not drawn): “inactive”. Turning to `COc1ccc(Oc2cn[nH]c2-c2ccc(OC)cc2O)cc1`, the B-score is 6.54 (active).

In the case of `Cc1cccc(N2CCN(C(=O)COCc3cc(-c4ccc5c(c4)OCO5)on3)CC2)c1C`, the B-score entry is “inactive”. Next, `O=C(CNC(=O)OCc1ccccc1)Oc1cc2oc(=O)cc(-c3ccccc3)c2cc1Cl`: “inactive”; `Fc1ccccc1/C=C1\CCCC2=C1Nc1ncnn1C2c1ccccc1F` (stereo not drawn): 7.46 (active); `Cc1ccc([C@@H]2CC=C(C(=O)O)[C@H](c3cccc(Cl)c3)N2S(=O)(=O)c2ccc(C)cc2)cc1`: “inactive”. With `COc1ccc(C(=O)NC(=S)NC2CCCCC2)cc1`, the B-score is 7.2 (active). In the case of `Cc1oc2cc([N+](=O)[O-])c(O)c([N+](=O)[O-])c2c1C(=O)c1ccc(Br)cc1`, the B-score result is “inactive”. For `COC(=O)c1ccc(CN2CCN(CCCc3ccccc3)C(CCO)C2)cc1` (stereo not drawn) the value was “inactive”; for `CC1(C)CC(=O)CC2(C1)NCC(c1ccccc1Cl)c1c2[nH]c2ccccc12` (stereo not drawn), 13.7 (active). Turning to `Cc1ccc(NC(=O)C(C)OC(=O)Cc2c[nH]c3ccccc23)cc1S(=O)(=O)N1CCOCC1` (stereo not drawn), the B-score result was “inactive”.

Consider `O=C(COC(=O)c1ccccc1Br)Nc1nnc(-c2ccccc2)o1`, for which the B-score result was “inactive”. For `O=C(CN1C(=O)NC2(CCCCC2)C1=O)NCCC1=CCCCC1` the value was “inactive”; for `OCC[C@H]1C[C@H](O)[C@@H](O)[C@]2(CCc3ccccc3O2)O1`, “inactive”; for `C=C1c2c(Cl)ccc(O)c2C(O)=C2C(=O)[C@]3(O)C(O)=C(C(N)=O)C(=O)[C@@H](N(C)C)[C@@H]3[C@@H](O)C12` (stereo partly drawn), “inactive”. In the case of `CCCC1OC23CCCCC2C(C#N)(C#N)C1(C#N)C(=N)O3` (stereo not drawn), the B-score result was “inactive”.

Turning to `Fc1ccc(COc2ccc(-c3nnco3)cc2)cc1`, the B-score result was “inactive”.

Regarding `CC(=O)NS(=O)(=O)c1ccc(N/C(N)=N/c2nc(C)cc(C)n2)cc1`, the B-score result is “inactive”. Next, `CN(CC(=O)Nc1cccc(F)c1)C(=O)C1CC(=O)N(CCc2ccccc2)C1` (stereo not drawn): “inactive”. For `CN1CC(c2ccccc2)C2(COc3ccccc3C2=O)C12C(=O)Nc1ccccc12` (stereo not drawn), the B-score entry was “inactive”. Turning to `CN1CCN(C(=O)c2ccccc2NC(=O)COc2ccccc2Cl)CC1`, the B-score entry is “inactive”. With `COc1ccc(CCNC(=O)c2ccccc2-c2ccccc2C(=O)O)cc1OC`, the B-score result was “inactive”. `CCn1nccc1C(=O)Nc1ccc(S(=O)(=O)NC23CC4CC(CC(C4)C2)C3)cc1`: the B-score result is “inactive”.

As for `COc1ccc(C/C(C)=N/NC(=O)c2ccncc2)cc1`, the B-score entry was “inactive”. For `CCOC(=O)c1ccc(N=C2SC(C(=O)NC)CC(=O)N2CCc2ccccc2)cc1` (stereo not drawn) the value was “inactive”; for `CC(=O)Nc1cccc(C(=O)OCN2C(=O)c3ccccc3C2=O)c1`, “inactive”; for `CCCc1ccc(OCCNC(=O)c2ccco2)cc1`, “inactive”. Turning to `COc1ccc(-c2cc(C(=O)NC(Cc3c[nH]c4ccccc34)C(=O)O)c(C)o2)cc1OC` (stereo not drawn), the B-score entry is “inactive”. Next, `Cc1cccc(C)c1NC(=O)N1CC=C(n2c(=O)[nH]c3ccccc32)CC1`: “inactive”; `COc1ccc(N2C(=O)C(Cc3ccccc3)NC2=S)cc1` (stereo not drawn): “inactive”.

For the compound `CCC1(CC)Cc2ccccc2-c2nc3ccccc3c(=O)n21`, the B-score result is “inactive”. Next, `Cc1oc2cc3oc(=O)ccc3cc2c1C`: “inactive”. For the compound `COc1ccc(OC)c(/C(C)=N\NC(=O)c2cc3cc(Cl)ccc3n2C)c1`, the B-score is 6.86 (active).

Turning to `CC(C)CC(=O)N/C(N)=N/c1nc2ccccc2s1`, the B-score is 12.9 (active).

With `Cc1cc(S(=O)(=O)NC2CCCC2)ccc1-n1cnnn1`, the B-score entry is “inactive”.

For `Cc1ccc(C)c(-c2nnc(NC(=O)CS(=O)(=O)c3ccccc3)o2)c1`, the B-score result was “inactive”. For `CSc1nc(C)nc2c1c(=O)n(C)c(=O)n2C` the value was “inactive”; for `COc1cccc2c(C)c(C(=O)O)[nH]c12`, “inactive”.

Consider `COc1ccc(Cl)cc1NC(=O)CN(C)C(=O)c1cc(-c2cccs2)nn1-c1ccccc1`, for which the B-score result is “inactive”. For `O=C1CCC(Cc2ccccc2)N1` (stereo not drawn) the value was “inactive”; for `COc1ccc(CCNS(=O)(=O)c2cccc([N+](=O)[O-])c2)cc1`, “inactive”. For `CCOC(=O)C1(Cc2ccccc2C)CCCN(S(C)(=O)=O)C1` (stereo not drawn) the value was “inactive”; for `O=C(C[n+]1cc(Br)cc2ccccc21)c1ccc(F)cc1`, 9.24 (active). For `O=C1NC2(CCCCCC2)C(=O)N1CCS(=O)(=O)Oc1ccccc1` the value was “inactive”. Turning to `O=C1c2ccccc2C2=Nc3ccccc3SC(c3ccccc3F)C12` (stereo not drawn), the B-score was 13.4 (active). `O=C(NCc1ccccc1Cl)c1ccc2c(=O)n(CC3CCCO3)c(=S)[nH]c2c1` (stereo not drawn): the B-score result is “inactive”.

Take `Cc1c(Cl)cccc1NC(=S)N(Cc1ccccc1)Cc1cccnc1`: the B-score result was “inactive”.

Source of the values: PubChem BioAssay AID588675 (Johns Hopkins Ion Channel Center, 2011).
